# Peg3 prom inh = Peg3 promoter-driven luciferase inhibitors, primary screen, cell-based, HeLa, luciferase luminescence | HeLa PEG-Prom luciferase reporter, overnight | 360,000 compounds, 1.7% hits | AID 588405, 2011 | inhibition, % at 20 µM;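 active = inhibition of at least 50% at 20 µM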
# Shn3 inh set2 = reduction of Shn3 3'UTR firefly luciferase signal, primary screen, Schnurri-3 inhibitor project, cell-based, Clone20 osteoblasts, set 2 | 360,000 compounds, 0.52% hits | AID 588674, 2011 | Clone20 osteoblast Shn3 3'UTR firefly luciferase, 24 h | inhibition, % at 12.5 µM;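 active = mean inhibition of at least 75% with every replicate also reaching 75%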;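 note: 0% = median of neutral control wells and 100% = pilot-screen positive control compound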
# KKLEB tox = cytotoxicity in KKLEB CF airway cells, primary screen, cytotoxicity control for CF NF-kB inhibitor project, cell-based, uHTS, fluorescence assay plates; KKLEB CF airway cells viability, ATPlite luminescence, overnight; stronger effect = lower value; cells stimulated with P. aeruginosa culture filtrate; activity change (cytotoxicity), % at 5 µM; 360,000 compounds, 0.36% hits;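 active = corrected activity change at or below -50% at 5 µM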
# CF NFkB block = inhibitors of PAF-induced NF-kB signaling, primary screen, cell-based, GFP fluorescence, uHTS. 360,000 compounds, 0.86% hits. AID 588850, 2011. KKLEB NF-kB-GFP reporter, GFP fluorescence overnight. inhibition, % at 5 µM;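 active = at least 50% inhibition at 5 µM, scaled per plate between neutral and stimulator controls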;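 note: PAF is a Pseudomonas aeruginosa culture filtrate used as stimulus; plate controls were PAF-stimulated DMSO wells for no effect and unstimulated DMSO wells for full effect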
# HIF-2a block = HIF-2a reporter inhibitors, primary screen, luminescence, 786-0 RCC cells; 786-0 RCC cells HIF-2a reporter, luciferase luminescence, overnight; inhibition, % at 18.8 µM; 360,000 compounds, 0.72% hits;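 active = inhibition of the luminescence signal of 40% or more relative to plate controls, in a single-dose primary screen at 18.75 µM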
# Mdm2-MdmX confirm = retested Mdm2-MdmX interaction blockers, confirmation, cell-based, luminescence, single concentration, set 2; inhibition, % at 8 µM; shares compounds with HIF-2a block; 740 compounds, 99% hits; SaOS-2 split-luciferase Mdm2/MdmX complementation;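 active = mean inhibition of the luminescence signal across two replicates at or above 26 percent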
# Target sequence (O15151 whole entry, looked up): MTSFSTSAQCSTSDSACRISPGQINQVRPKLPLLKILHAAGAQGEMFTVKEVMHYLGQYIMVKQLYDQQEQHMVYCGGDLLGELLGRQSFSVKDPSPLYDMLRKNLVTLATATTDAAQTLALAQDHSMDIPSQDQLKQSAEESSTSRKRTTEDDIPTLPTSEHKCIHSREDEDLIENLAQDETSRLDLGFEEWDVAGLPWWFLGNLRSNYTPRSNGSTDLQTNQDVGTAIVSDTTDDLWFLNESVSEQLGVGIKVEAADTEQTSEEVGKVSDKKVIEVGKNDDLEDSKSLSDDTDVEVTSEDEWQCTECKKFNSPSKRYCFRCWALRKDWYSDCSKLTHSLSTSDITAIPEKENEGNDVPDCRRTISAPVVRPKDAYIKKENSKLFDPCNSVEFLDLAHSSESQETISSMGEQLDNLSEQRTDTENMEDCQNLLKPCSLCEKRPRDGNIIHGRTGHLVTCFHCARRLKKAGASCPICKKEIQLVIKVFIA
# Target sequence (Q00987 whole entry, looked up): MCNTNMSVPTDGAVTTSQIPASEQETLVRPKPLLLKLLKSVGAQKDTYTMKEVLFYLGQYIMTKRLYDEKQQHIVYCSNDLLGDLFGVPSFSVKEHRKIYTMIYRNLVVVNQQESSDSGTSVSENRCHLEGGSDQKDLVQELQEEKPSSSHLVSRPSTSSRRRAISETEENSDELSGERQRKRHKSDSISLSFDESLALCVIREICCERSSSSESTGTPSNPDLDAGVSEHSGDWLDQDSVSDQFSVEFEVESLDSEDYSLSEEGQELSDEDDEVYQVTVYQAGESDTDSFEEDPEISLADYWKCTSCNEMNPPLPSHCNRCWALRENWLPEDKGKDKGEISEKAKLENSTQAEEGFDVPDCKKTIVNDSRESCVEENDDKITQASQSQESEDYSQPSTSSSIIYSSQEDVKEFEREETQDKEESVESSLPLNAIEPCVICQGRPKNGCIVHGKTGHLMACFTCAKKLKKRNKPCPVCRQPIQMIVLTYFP
# HIF-2a conf = HIF-2a reporter inhibitor retest, confirmation, luminescence, 786-0 RCC cells; shares compounds with HIF-2a block; HIF-2a luciferase reporter luminescence, overnight; AID 651580, 2012; 1,800 compounds, 56% hits; inhibition, % at 18.8 µM;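 active = mean inhibition across four replicates of at least 40 percent at the single tested concentration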
# HIF-1a counter = HIF-1a luciferase reporter signal reduction – MiaPaCa-2 cells, single concentration, counter-screen for HIF-2a inhibitor project, confirmation; shares compounds with HIF-2a block; MiaPaCa-2 HIF-1a luciferase reporter, desferoxamine, overnight; inhibition, % at 18.8 µM; 1,800 compounds, 72% hits; AID 651589, 2012;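 active = mean inhibition of the reporter signal across four replicates at the single tested dose of 50% or more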
# Numbers without * were called inactive; . = not tested or not shown. This is a sample that favours compounds with a hit; in the whole collection about 2.6% have one here.
SMILES,Peg3 prom inh,Shn3 inh set2,KKLEB tox,CF NFkB block,HIF-2a block,HIF-2a conf,HIF-1a counter,others
CSCCC(c1nnnn1-c1ccc2c(c1)OCCO2)N1CCC2(CC1)C(=O)NCN2c1ccccc1 (stereo not given),30,5,-3,0,11,.,.,
COc1ccc(CC2NCC(O)C2OC(C)=O)cc1 (stereo not given),108*,97*,-45,80*,82*,85*,105*,
CC(=O)OC[C@]12CCC(C)=C[C@H]1O[C@@H]1[C@H](O)[C@@H](OC(C)=O)[C@@]2(C)[C@]12CO2,108*,99*,-56*,104*,90*,81*,105*,
O=[N+]([O-])c1c(Cl)c(Cl)c(Cl)c(Cl)c1Cl,9,7,-13,-4,7,.,.,
Nc1ncnc2c1ccn2[C@@H]1O[C@H](CO)[C@@H](O)[C@H]1O,100*,96*,-97*,87*,35*,29,103*,Mdm2-MdmX confirm=103*
NC(=S)c1cn(C2OC(CO)C(O)C2O)c2ncnc(N)c12 (stereo not given),107*,97*,-79*,90*,52*,32,105*,
CCOC(=O)[C@]12Cc3ccccc3[C@H]1N(C(C)C)C(=O)c1cc(OC)ccc12,.,.,.,.,21,.,.,
C#CCCC[C@@H]1OC(=O)CNC(=O)C([C@@H](C)CC)NC(=O)[C@@H]2CCCN2C(=O)C([C@@H](C)CC)OC(=O)[C@H](Cc2ccccc2)N(C)C(=O)[C@H](C(C)C)NC(=O)C1(C)C (stereo not given in full),5,16,-7,-19,-29,.,.,
CC1=CC2OC3CC4OC(=O)C=CC=CC(=O)OCCC(C)C(O)C(=O)OCC2(CC1O)C4(C)C31CO1 (stereo not given),101*,89*,-44,84*,75*,72*,103*,
CCOc1ccc(N=Cc2c(O)n(-c3cc(C)cc(C)c3)c(=O)[nH]c2=O)cc1,11,3,-9,13,21,.,.,
OC(c1ccc(F)cc1)(c1ccc(F)cc1)[C@@H]1CCCN1,-8,6,0,0,7,.,.,
CC(=O)Nc1ccc(OC(=O)N2CCCCC2)cc1,-3,9,-2,7,85*,95*,53*,
CCOC(=O)[C@]12Cc3cc(OC)ccc3[C@H]1N(C1CCCCC1)C(=O)c1cc(OC)ccc12,.,.,.,.,88*,89*,105*,
O=C(Cc1ccc([N+](=O)[O-])cc1)N1CCN(Cc2ccc3c(c2)OCO3)CC1,5,14,-7,3,3,.,.,
CNC(C)Cc1ccccc1Sc1ccc(O)cc1 (stereo not given),9,14,-2,-1,50*,0,49,
C#C[C@@]1(O)CCC2C3CCC4=C/C(=N/OCC(=O)NC(C(=O)NC(CC(C)C)C(=O)O)C(C)C)CC[C@]4(C)C3CC[C@@]21C (stereo not given in full),-18,2,10,-11,2,.,.,
O=c1[nH]c(=S)n(Cc2ccc(F)cc2)c(O)c1/C=N/N1CCCCC1,-8,11,6,20,7,.,.,
